Source: PubChem BioAssay (NCATS)
Records with an inconclusive call do not appear. Unmarked numbers belong to inactive results. The source made the active and inactive calls. Calls come from the whole dose curve; as a rule, active = well fitted activation curve with a large enough effect; inconclusive = small, poorly fitted or top-dose-only effect; inactive = no such curve, though single readings can be large or run the other way.

biological target: Cellular tumor antigen p53 (Homo sapiens) (UniProt P04637); assay: Primary qHTS for small molecule compounds that upregulate eGFP-tagged delta133p53alpha (in N-terminal) cells. (AID 2060322); conditions: NCI-H358 eGFP-delta133p53alpha fluorescence, 24 h; activation: active compounds read high; note: nearly all actives have a fitted effect of over 75% in size;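 for activation: cells pre-induced with doxycycline then dosed without doxycycline; series mostly up to about 56 µM; 0% = DMSO vehicle and 100% = reference activator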
Sequence (P04637 whole entry, looked up): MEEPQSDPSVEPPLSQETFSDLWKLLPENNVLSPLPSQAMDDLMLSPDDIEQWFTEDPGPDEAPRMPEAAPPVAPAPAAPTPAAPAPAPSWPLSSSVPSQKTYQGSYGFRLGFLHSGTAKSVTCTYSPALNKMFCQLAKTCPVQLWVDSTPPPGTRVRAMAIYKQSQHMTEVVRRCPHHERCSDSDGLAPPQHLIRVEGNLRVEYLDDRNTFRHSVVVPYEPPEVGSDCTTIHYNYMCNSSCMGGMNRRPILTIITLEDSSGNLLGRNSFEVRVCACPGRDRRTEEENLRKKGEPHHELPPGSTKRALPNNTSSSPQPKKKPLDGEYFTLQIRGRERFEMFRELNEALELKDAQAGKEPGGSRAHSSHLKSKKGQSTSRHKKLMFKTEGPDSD
Method in brief: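 NCI-H358 cells pre-induced 24 h with 10 ng/ml doxycycline for eGFP-delta133p53alpha, plated dox-free and exposed 24 h at 37C to titrated compounds. Fixed, Hoechst-stained; gated GFP peak intensity by laser scanning cytometry, normalized to DMSO (0%) and 57.5 uM 5-azacytidine (100%).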
Potency is the fitted concentration of half-maximal effect.

Row | SMILES | activation [%] | Potency
1 | Cc1cc(O)c2c(O)c3c(O)cccc3cc2c1 | 0.837 | 
2 | CC(=O)Nc1ccc(C(=O)O)cc1 | 26.6 | 
3 | C=CS(=O)(=O)N1CCCN(c2cc(NCCC(=O)O)nc(-c3ccccn3)n2)CC1 | -4.47 | 
4 | O=C1O[C@H]([C@@H](O)CO)C(O)=C1O | -9.6 | 
5 | CC(=O)OCC[N+](C)(C)C | 15.3 | 
6 | COc1cc(OC)cc(-c2ccc3ncc4ccc(=O)n(-c5ccc(N6CCNCC6)c(C(F)(F)F)c5)c4c3c2)c1 | -7.04 | 
7 | CO[C@@H]1[C@@H](O[C@@H]2O[C@H](C)[C@@H](O[C@H]3C[C@@](C)(O)[C@@H](O)[C@H](C)O3)[C@H](N(C)C)[C@H]2O)[C@@H](CC=O)C[C@@H](C)[C@@H](O[C@@H]2CC[C@H](N(C)C)[C@@H](C)O2)/C=C/C=C/C[C@@H](C)OC(=O)C[C@H]1OC(C)=O | -19.8 | 
8 | COc1ccc2ccc(=O)oc2c1CC=C(C)C | -15 | 
9 | CCN(CC)CCNC(=O)COc1ccc(Cl)cc1 | 19.2 | 
10 | CCCCC(CC)COC(=O)c1ccccc1O (stereo not given) | -22.6 | 
11 | NC(=O)Cc1cccc(C(=O)c2ccccc2)c1N | 9.6 | 
12 | CCOc1ccccc1O[C@H](c1ccccc1)[C@H]1CNCCO1 | -13 | 
13 | CC1(C)OC2=C(C(=O)c3ccccc3C2=O)[C@H](NCc2ccccc2)[C@H]1O |  | 24.3 µM (active)
14 | CCCCC(CC)COC(=O)c1ccc(N(C)C)cc1 (stereo not given) | 0.837 | 
15 | Nc1nc(NCc2ccccc2)c2[nH]cnc2n1 | 6.7 | 
16 | NCCNCCNCCN | -9.6 | 
17 | C=C1C(=O)OC2C=C(C)CCC=C(C)CCC12 (stereo not given) | 22 | 
18 | CC(=O)Oc1cccc(O)c1 | 18.6 | 
19 | CCN(CCCCOC(=O)c1ccc(OC)c(OC)c1)C(C)Cc1ccc(OC)cc1 (stereo not given) | -6.69 | 
20 | CC(O)CN(CCN(CC(C)O)CC(C)O)CC(C)O (stereo not given) | 22 | 

Row | SMILES | activation [%] | Potency
21 | COc1ccc2cc1Oc1ccc(cc1)C[C@H]1c3cc(c(OC)cc3CCN1C)Oc1c(OC)c(OC)cc3c1[C@H](C2)N(C)CC3 | -18.2 | 
22 | CCCCN(CCCC)CCCOC(=O)c1ccc(N)cc1 | -2.51 | 
23 | O=S(=O)(NCCNCC=Cc1ccc(Br)cc1)c1cccc2cnccc12 | -19.7 | 
24 | NC1CCN(c2nc3c(cc2F)c(=O)c(C(=O)O)cn3-c2ccc(F)cc2F)C1 (stereo not given) | 11.9 | 
25 | O=C1c2c(O)cccc2Cc2cccc(O)c21 | -24.3 | 
26 | CNC(=O)c1c(I)c(NC(=O)CCCCC(=O)Nc2c(I)c(C(=O)O)c(I)c(C(=O)NC)c2I)c(I)c(C(=O)O)c1I | -10 | 
27 | Cl/C(=C\n1cncn1)c1ccc(Cl)cc1Cl | -2.82 | 
28 | Cc1nc(C2CCCCC2)c(-c2ccc(S(N)(=O)=O)c(F)c2)o1 | 19.2 | 
29 | CN(C)CCC[C@@]1(c2ccc(F)cc2)OCc2cc(C#N)ccc21 | 15.3 | 
30 | C[C@H](Cn1cnc2c(N)ncnc21)OCP(=O)(O)O | 61.4 | 
31 | CC(=O)N[C@@H]1[C@H](O[C@@H]2c3ccc(c(Cl)c3)Oc3cc4cc(c3O[C@H]3O[C@H](CO)[C@@H](O)[C@H](O)[C@H]3NC(=O)CCCCCCCC(C)C)Oc3ccc(cc3Cl)C[C@H]3NC(=O)[C@H](N)c5ccc(O)c(c5)Oc5cc(O)cc(c5)[C@H](NC3=O)C(=O)N[C@H]4C(=O)N[C@H]3C(=O)N[C@@H]2C(=O)N[C@@H](C(=O)O)c2cc(O)cc(O[C@H]4O[C@H](CO)[C@@H](O)[C@H](O)[C@H]4O)c2-c2cc3ccc2O)O[C@H](CO)[C@@H](O)[C@@H]1O | 25.3 | 
32 | O=C(O)/C=C\C(=O)O | -25.4 | 
33 | C[C@@H](N)C(=O)O | 5.02 | 
34 | O=C(C1CCCCC1)N1CC(=O)N2CCCc3ccccc3C2C1 (stereo not given) | 4.18 | 
35 | CCOc1c(N2CCOCC2)cnn(C)c1=O | -4.18 | 
36 | COc1cc2nc(N3CCCCC3)nc(NC3CCN(C)CC3)c2cc1OC |  | 38.5 µM (active)
37 | CCOC(=O)c1ccc(O)c(O)c1 | -23.2 | 
38 | COc1ccc2nc(SCc3ncc(C)c(OC)c3C)[nH]c2c1 | 7.34 | 
39 | Oc1cn2c(n1)Nc1ccc(Cl)c(Cl)c1C2 | -8.37 | 
40 | NC(=O)C1(N2CCCCC2)CCN(CCCC(=O)c2ccc(F)cc2)CC1 | 14.2 | 
